Some test systems named below: DU-145 prostate; K-562 leukemia; MALME-3M melanoma; MDA-MB-231 breast; RXF 393 renal; SF-268 CNS; SF-295 CNS; SF-539 CNS; UACC-257 melanoma; M14 melanoma; HCT-15 colon; HT29 colon; SNB-75 CNS; SNB-19 CNS; U251 CNS; PC-3 prostate; SK-MEL-5 melanoma; UACC-62 melanoma; LOX IMVI melanoma.
Holding throughout (test): NCI-60 one-dose screen, 48 h (100 = growth as untreated, 0 = no growth, -100 = all killed)
Settings in all cases: 10 µM unless noted

This is part of a sample that, as a whole, favours compounds with a hit. Of some 83,000 tested, about 20% had one in any assay.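 The test compound was applied at a single concentration to cells in 96-well plates for 48 hours, and percent growth was recorded.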 A number with no mark means an inactive call. The source made the active and inactive calls. The calls were made as follows: active = growth percent below 10; inactive = the rest.

For `CNCc1cccc2c1OCCOCCOCCC(C)S(=O)(=O)c1ccc(cc1)-c1cnc(N)c(n1)C(=O)N2` (configuration not stated), the growth is 24.1% with DU-145 prostate; 7.1% (active) with K-562 leukemia; 75.3% in the assay on MALME-3M melanoma; 57.4% in the assay with MDA-MB-231 breast; 16.4% in the assay with RXF 393 renal; 54.2% in the assay with SF-268 CNS. Moreover, the growth was 98.8% in the assay with SF-295 CNS; 25% with SF-539 CNS; 50.6% with UACC-257 melanoma; 52% in the assay on M14 melanoma; 17.8% in the assay with HCT-15 colon; 15.1% in the assay with HT29 colon. The growth is 10.5% in the assay with SNB-75 CNS; 53.8% in the assay on SNB-19 CNS; 19.2% in the assay on U251 CNS; 32.3% with PC-3 prostate; 78.8% with SK-MEL-5 melanoma; 60.6% in the assay with UACC-62 melanoma. Further, in the assay with LOX IMVI melanoma, the growth was 48.8%.

As for `O=C1c2ccccc2C(=O)c2c1oc1ccc3ccccc3c21`, the growth was 85.7% with DU-145 prostate; 101% with K-562 leukemia; 27.8% with MALME-3M melanoma; 60% in the assay with MDA-MB-231 breast; 88.2% in the assay on RXF 393 renal; 76.7% with SF-268 CNS. For the same compound, the growth in the assay on SF-295 CNS was 93.7%; with SF-539 CNS, 78.3%; with UACC-257 melanoma, 77.7%; in the assay on M14 melanoma, 57.1%; in the assay on HCT-15 colon, 65%; with HT29 colon, 106%. Besides, the growth is 93.3% in the assay on SNB-75 CNS; 90% in the assay on SNB-19 CNS; 81.1% in the assay on U251 CNS; 72.3% with PC-3 prostate; 17.3% in the assay on SK-MEL-5 melanoma; 84.2% in the assay on UACC-62 melanoma. Further, the growth in the assay on LOX IMVI melanoma is 41.9%.

Consider `C=C(C)C1CCC2(C(=O)O)CCC3(C)C(CCC4C5(C)CCC(O)C(C)(C)C5CCC43C)C12` (configuration not stated), for which the growth in the assay with DU-145 prostate is -55.5% (active); in the assay on K-562 leukemia it was -34.1% (active); in the assay on MALME-3M melanoma, -17.4% (active); in the assay on MDA-MB-231 breast, -8.05% (active); in the assay on RXF 393 renal it was -68.8% (active); in the assay on SF-268 CNS it was 16.3%. Moreover, the growth is -14.8% (active) in the assay with SF-295 CNS; -54.1% (active) with SF-539 CNS; -17.2% (active) with UACC-257 melanoma; -49.9% (active) in the assay on M14 melanoma; 26.9% in the assay on HCT-15 colon; -9.19% (active) in the assay with HT29 colon. The growth is -24.8% (active) in the assay on SNB-75 CNS; 9.23% (active) with SNB-19 CNS; -45.3% (active) in the assay on U251 CNS; 8.63% (active) in the assay on PC-3 prostate; -75.8% (active) in the assay on SK-MEL-5 melanoma; 50.5% with UACC-62 melanoma. For the same compound, the growth in the assay on LOX IMVI melanoma is 8.78% (active).

For `CN(C)c1ccc(/C=N/Nc2nnc3n2N=C(c2ccc(Cl)cc2)CS3)cc1`, the growth with DU-145 prostate was 100%; with K-562 leukemia it was 79%; in the assay with MALME-3M melanoma, 128%; in the assay with MDA-MB-231 breast, 101%; with RXF 393 renal, 69.7%; in the assay on SF-268 CNS, 97.8%. Further, the growth in the assay on SF-295 CNS was 101%; in the assay with SF-539 CNS, 103%; in the assay with UACC-257 melanoma, 106%; in the assay with M14 melanoma, 100%; in the assay on HCT-15 colon it was 92.5%; in the assay on HT29 colon, 105%. Moreover, the growth with SNB-75 CNS is 96.3%; with SNB-19 CNS it was 89.6%; in the assay with U251 CNS, 95%; in the assay on PC-3 prostate, 82.1%; in the assay with SK-MEL-5 melanoma it was 92.1%; in the assay on UACC-62 melanoma, 98.6%. In addition, the growth with LOX IMVI melanoma was 98.8%.

`Cc1cc(C)cc(NC(=O)Cn2nncc2CN2C(=O)CSC2=O)c1`: the growth is 109% in the assay with DU-145 prostate; 101% in the assay on K-562 leukemia; 100% in the assay with MALME-3M melanoma; 97.5% with MDA-MB-231 breast; 113% with RXF 393 renal; 101% in the assay with SF-268 CNS. Moreover, the growth in the assay on SF-295 CNS was 103%; in the assay with SF-539 CNS it was 94.7%; with UACC-257 melanoma it was 97.3%; in the assay on M14 melanoma it was 106%; in the assay with HCT-15 colon, 99.4%; in the assay on HT29 colon, 108%. In addition, the growth with SNB-75 CNS is 95.1%; with SNB-19 CNS, 100%; in the assay on U251 CNS, 102%; in the assay on PC-3 prostate, 100%; with SK-MEL-5 melanoma, 103%; with UACC-62 melanoma, 94%. Further, in the assay with LOX IMVI melanoma, the growth is 91.3%.

For `CC(C)[C@H](CN)NC[C@H](C)NS(=O)(=O)c1ccc(C(C)(C)C)cc1`, the growth was 105% in the assay with DU-145 prostate; 85.7% in the assay on K-562 leukemia; 97.8% in the assay with MALME-3M melanoma; 117% in the assay on MDA-MB-231 breast; 89.9% in the assay on RXF 393 renal; 93.5% in the assay on SF-268 CNS. The growth with SF-295 CNS was 104%; in the assay on SF-539 CNS, 96.9%; in the assay on UACC-257 melanoma it was 96.4%; in the assay on M14 melanoma, 97.3%; with HCT-15 colon, 99.3%; in the assay on HT29 colon, 65.5%. For the same compound, the growth was 84.2% in the assay on SNB-75 CNS; 111% in the assay with SNB-19 CNS; 87.1% with U251 CNS; 83.5% in the assay on PC-3 prostate; 86.8% in the assay with SK-MEL-5 melanoma; 111% with UACC-62 melanoma. Besides, in the assay with LOX IMVI melanoma, the growth was 99.9%.

`CC(C)c1ccc(Cn2ccc3c4c(N)nc(NC5CC5)nc4ccc32)cc1`: the growth in the assay on DU-145 prostate was -89.5% (active); with K-562 leukemia it was -69.7% (active); with MALME-3M melanoma, -91.6% (active); in the assay on MDA-MB-231 breast, -89.6% (active); in the assay with RXF 393 renal it was -90.9% (active); in the assay on SF-268 CNS, -77.6% (active). For the same compound, the growth is -82.8% (active) with SF-295 CNS; -91.5% (active) in the assay with SF-539 CNS; -77.8% (active) in the assay on UACC-257 melanoma; -86.2% (active) with M14 melanoma; -80.6% (active) with HCT-15 colon; -76.2% (active) in the assay on HT29 colon. Besides, the growth with SNB-75 CNS was -94.4% (active); in the assay with SNB-19 CNS it was -85.1% (active); in the assay on U251 CNS it was -95.1% (active); with PC-3 prostate it was -82% (active); in the assay with SK-MEL-5 melanoma it was -96.1% (active); with UACC-62 melanoma it was -93.1% (active). Moreover, in the assay with LOX IMVI melanoma, the growth was -90.2% (active).

Consider `COc1ccc2[nH]c(C(=O)OCc3ccc4c(Br)cc(Br)c(O)c4n3)cc2c1`, for which the growth in the assay with DU-145 prostate was -94.6% (active); with K-562 leukemia, 1.4% (active); in the assay on MALME-3M melanoma it was -79.6% (active); in the assay with MDA-MB-231 breast, -73.6% (active); in the assay with RXF 393 renal it was -89.2% (active); in the assay with SF-268 CNS, -70.8% (active). In addition, the growth is 72.3% in the assay on SF-295 CNS; -91.9% (active) in the assay on SF-539 CNS; -72.8% (active) with UACC-257 melanoma; -64.1% (active) in the assay on M14 melanoma; -62.1% (active) in the assay with HCT-15 colon; -73.6% (active) in the assay with HT29 colon. In addition, the growth was -75.5% (active) in the assay on SNB-75 CNS; 43.1% in the assay on SNB-19 CNS; -28.3% (active) in the assay on U251 CNS; -64.9% (active) with PC-3 prostate; -89.6% (active) in the assay on SK-MEL-5 melanoma; -79.5% (active) in the assay with UACC-62 melanoma. Further, the growth with LOX IMVI melanoma was -95.4% (active).

(Values after PubChem BioAssay (NCI).)
